test system: murine 3T3 fibroblasts; test: primary screen, percent viability or growth; higher = less effect of the substance
Experimental: Similarly, for measuring the cytotoxicity concentration (CC50) for 3T3 fibroblast cells, cultures were incubated with drugs for 72 hours and developed using Alamar Blue (Alamar Biosciences Inc, Sacramento, CA) as previously described.

| Compound | Mammalian (3T3) cell % growth at 10 uM [%] |
| --- | --- |
| Cc1c(O)c(O)cc2c1CC=C1[C@@]2(C)CC[C@@]2(C)[C@@H]3C[C@](C)(C(=O)O)CC[C@]3(C)CC[C@]12C | 0.1 |
| C[C@@H]1CC[C@H]2[C@@H](C)C(=O)O[C@@H]3O[C@@]4(C)CC[C@@H]1[C@]32OO4 | 77.6 |
| CC[C@@]1(O)C(=O)OCc2c1cc1n(c2=O)Cc2cc3ccccc3nc2-1 | 94.3 |
| CC1=C(O)C(=O)C=C2C1=CC=C1[C@@]2(C)CC[C@@]2(C)[C@@H]3C[C@](C)(C(=O)O)CC[C@]3(C)CC[C@]12C | 1 |
| COc1ccc(C[C@H]2NC[C@H](O)[C@H]2OC(C)=O)cc1 | 10.3 |
| O=C1C=C2C=C[C@@H]3C[C@@]2(O1)[C@H]1CCCCN31 | 75 |
| CC(C)c1ccc2c(c1O)CC[C@H]1C3=C(CC[C@]21C)C(=O)OC3 | 83.1 |

— article PMC4102417
